# Inconclusive results are not listed. Calls of active or inactive are those of the source. Unless noted, calls follow the shape of the dose curve; as a rule, active = well fitted inhibition curve with a large enough effect; inconclusive = small, poorly fitted or top-dose-only effect; inactive = flat fitted curve, though single readings scatter.
# What was measured:
# [1] = qHTS for identification of novel therapeutic agents for treatment of microphthalmiaassociated transcription factor (MiT) renal cell carcinoma (RCC) (AID 1963991; calls by dose curve; also: potency is read from the fitted curve at half-maximal effect); details: CellTiter-Glo, 48 h; for z-score: stronger effect = lower value; for Potency: active = Z-AUC below -0.8 in all three lines
# Procedure, shortened: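 Three TFE3-fusion RCC cell lines (UOK109, UOK124, UOK145), 500 cells/well, were exposed to the 1912-compound MIPE 4.0 library for 48 hours at 37 C. Viability was read by CellTiter-Glo luminescence, normalised to DMSO (100%) and empty wells (0%), with 11-concentration curve fits.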
# [2] = qHTS profiling for inhibitors of Plasmodium falciparum proliferation (AID 504749);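 also: 0% = DMSO vehicle and full inhibition = artemisinin control; nearly all actives have a fitted effect of over 60% in size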; details: P. falciparum in erythrocytes, SYBR Green DNA, 72 h, at 28.7 µM (top of the series)
# Procedure, shortened: (§1)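 In a 72 h erythrocytic culture (37 C, humidified, 5% CO2) at 2.5% hematocrit and 0.3% starting parasitemia, compounds were tested; SYBR Green I in detergent lysis buffer stained parasite DNA overnight.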
# [3] = system: 3D7; assay: as above; details: P. falciparum in erythrocytes, SYBR Green DNA, 72 h; series mostly up to 28.7 µM
# Procedure, shortened: as §1
# [4] = system: 7G8; assay: as above; details: P. falciparum in erythrocytes, SYBR Green DNA, 72 h; series mostly up to 28.7 µM
# Procedure, shortened: as §1
# [5] = system: AA1029; assay: as above; details: P. falciparum in erythrocytes, SYBR Green DNA, 72 h; series mostly up to 28.7 µM
# Procedure, shortened: as §1
# [6] = system: AS120; assay: as above; details: P. falciparum in erythrocytes, SYBR Green DNA, 72 h; series mostly up to 28.7 µM
# Procedure, shortened: as §1
# [7] = system: ATS189; assay: as above; details: P. falciparum in erythrocytes, SYBR Green DNA, 72 h; series mostly up to 28.7 µM
# Procedure, shortened: as §1
# [8] = system: ATS95; assay: as above; details: P. falciparum in erythrocytes, SYBR Green DNA, 72 h; series mostly up to 28.7 µM
# Procedure, shortened: as §1
# [9] = TFE3-RCC UOK109 viability, measured here: UOK109 Z-AUC
# [10] = TFE3-RCC viability, measured here: UOK124 Z-AUC
# [11] = TFE3-RCC viability, measured here: UOK145 Z-AUC
smiles,measurement,setting,value
COc1cc(C=CC(=O)O)ccc1O,z-score,[1]; [9],-0.0784
same,z-score,[1]; [10],0.112
same,z-score,[1]; [11],0.103
O=C(O)C1=NC(C(=O)O)CC(C=CN2c3cc(O)c(OC4OC(CO)C(O)C(O)C4O)cc3CC2C(=O)O)=C1 (stereo unspecified),z-score,[1]; [9],1.58
same,z-score,[1]; [10],0.431
same,z-score,[1]; [11],0.57
C[C@@H]1O[C@@H](O[C@H]2CC[C@@]3(C)[C@H](CC[C@@H]4[C@H]3C[C@@H](O)[C@]3(C)[C@@H](C5=CC(=O)OC5)CC[C@]43O)C2)C[C@H](O)[C@@H]1O[C@H]1C[C@H](O)[C@H](O[C@H]2C[C@H](O)[C@@H](O)[C@@H](C)O2)[C@H](C)O1 (stereo in doubt),Potency,[1]; TFE3-RCC UOK109 viability,215 nM (active)
same,z-score,[1]; [9],-2.46
same,z-score,[1]; [10],-1.68
same,z-score,[1]; [11],-0.987
CO[C@H]1C=CO[C@@]2(C)Oc3c(C)c(O)c4c(O)c(c(C=NN5CCN(C)CC5)c(O)c4c3C2=O)NC(=O)C(C)=CC=C[C@H](C)[C@H](O)[C@@H](C)[C@@H](O)[C@@H](C)[C@H](OC(C)=O)[C@H]1C,z-score,[1]; [9],2.16
same,z-score,[1]; [10],2
same,z-score,[1]; [11],1.3
O=C1C(CCC(O)c2ccc(F)cc2)C(c2ccc(O)cc2)N1c1ccc(F)cc1 (stereo unspecified),"activity, negative = inhibition",[2]; parasite line A,3.97% (inactive)
same,"activity, negative = inhibition",[2]; parasite line B,8.1% (inactive)
same,Potency,[3],inactive
same,Potency,[4],inactive
same,Potency,[5],inactive
same,Potency,[6],inactive
same,Potency,[7],inactive
same,Potency,[8],inactive
COc1ccc(C=CC(=O)Nc2ccccc2C(=O)O)cc1OC,z-score,[1]; [9],0.299
same,z-score,[1]; [10],1.48
same,z-score,[1]; [11],-0.0429
CC(=O)OCC(=O)[C@@]12OC(C)(C)O[C@H]1C[C@H]1[C@@H]3C[C@H](F)C4=CC(=O)C=C[C@]4(C)[C@@]3(F)[C@@H](O)C[C@@]12C,z-score,[1]; [9],0.123
same,z-score,[1]; [10],0.68
same,z-score,[1]; [11],0.0965
FC(F)(F)c1ccc(C=Cc2nc(COc3ccc(CCCCn4ccnn4)cc3)co2)cc1,Potency,[1]; TFE3-RCC UOK109 viability,2.96 nM (active)
same,z-score,[1]; [9],-2.19
same,z-score,[1]; [10],-1.14
same,z-score,[1]; [11],-1.58
CC1(C)CC(=O)c2c(C(F)(F)F)nn(-c3ccc(C(N)=O)c(NC4CCC(O)CC4)c3)c2C1 (stereo unspecified),Potency,[1]; TFE3-RCC UOK109 viability,372 nM (active)
same,z-score,[1]; [9],-1.31
same,z-score,[1]; [10],-0.879
same,z-score,[1]; [11],-1.53
COc1cc(CNC(=O)CCCCC=CC(C)C)ccc1O,z-score,[1]; [9],0.273
same,z-score,[1]; [10],0.406
same,z-score,[1]; [11],0.0429
C=CC[N+]1([C@H]2C[C@H]3[C@@H]4CC[C@H]5C[C@H](O)[C@@H](N6CCOCC6)C[C@]5(C)[C@@H]4CC[C@]3(C)[C@H]2OC(C)=O)CCCC1,z-score,[1]; [9],0.798
same,z-score,[1]; [10],0.675
same,z-score,[1]; [11],0.368

# — PubChem BioAssay (NCATS)
